For some of these results: Potency and affinity values are given separately.

What all share (set-up): scale not given: direction of the effect not stated beside the values
For assay [1], the target named is Protein translocase subunit SecA (Escherichia coli (strain K12)) (UniProt P10408). Description: Assay to Identify E. coli SecA ATPase Inhibitors. To be noted: 30 µM. The assay is classed as functional.
Assay [2] deals with T1, Ubiquitin-activating enzyme e1, putative (Leishmania donovani (strain BPK282A1)) (UniProt E9BSI1).
T1 sequence (whole entry): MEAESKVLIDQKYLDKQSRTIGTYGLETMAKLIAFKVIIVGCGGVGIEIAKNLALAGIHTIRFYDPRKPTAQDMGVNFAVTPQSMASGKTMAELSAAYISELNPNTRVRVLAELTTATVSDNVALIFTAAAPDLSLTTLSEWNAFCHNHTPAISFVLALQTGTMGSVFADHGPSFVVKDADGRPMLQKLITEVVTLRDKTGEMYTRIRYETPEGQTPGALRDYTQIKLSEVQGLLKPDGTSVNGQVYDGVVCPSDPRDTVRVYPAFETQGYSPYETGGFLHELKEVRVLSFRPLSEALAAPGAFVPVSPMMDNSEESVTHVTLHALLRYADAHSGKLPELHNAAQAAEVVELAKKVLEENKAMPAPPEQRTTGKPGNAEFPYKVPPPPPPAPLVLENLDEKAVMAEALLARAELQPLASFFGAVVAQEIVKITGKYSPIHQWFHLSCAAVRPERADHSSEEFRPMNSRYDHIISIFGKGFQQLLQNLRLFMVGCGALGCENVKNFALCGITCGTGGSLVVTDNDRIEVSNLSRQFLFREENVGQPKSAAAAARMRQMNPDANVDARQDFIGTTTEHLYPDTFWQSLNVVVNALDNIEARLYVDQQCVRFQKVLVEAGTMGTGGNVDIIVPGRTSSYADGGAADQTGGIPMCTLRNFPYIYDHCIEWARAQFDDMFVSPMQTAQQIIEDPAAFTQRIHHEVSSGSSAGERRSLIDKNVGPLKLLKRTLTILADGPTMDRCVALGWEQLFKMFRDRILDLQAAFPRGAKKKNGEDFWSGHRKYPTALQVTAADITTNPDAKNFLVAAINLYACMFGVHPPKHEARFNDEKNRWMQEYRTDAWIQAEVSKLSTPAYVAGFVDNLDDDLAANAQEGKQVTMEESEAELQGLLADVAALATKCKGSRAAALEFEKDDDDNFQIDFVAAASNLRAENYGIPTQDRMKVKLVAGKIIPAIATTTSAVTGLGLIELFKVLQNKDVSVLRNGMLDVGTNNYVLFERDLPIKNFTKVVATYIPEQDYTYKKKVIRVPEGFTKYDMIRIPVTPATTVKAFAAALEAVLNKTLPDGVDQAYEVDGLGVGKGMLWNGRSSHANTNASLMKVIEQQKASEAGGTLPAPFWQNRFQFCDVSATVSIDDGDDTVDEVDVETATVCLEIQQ
Put plainly: Leishmania donovani Ubiquitin Activating Enzyme (LdE1). The assay is classed as functional. Conditions: 30 µM.

The target of assay [3] is AMP-activated protein kinase, AMPK (Homo sapiens) (UniProt P54646+O43741+P54619+Q9UGJ0+Q9Y478+Q13131+Q9UGI9). Description: AMP-dependent Kinase enzyme assay. An in vitro enzyme assay that detects ADP turnover that is directly proportional to AMPK activity. This uses naive AMPK that is activated during the assay with MK-8722. The assay is classed as functional. To be noted: 30 µM.

Assay [4] deals with Sialic acid-binding Ig-like lectin 9 (Homo sapiens) (UniProt Q9Y336). Description: Hs-Siglec9 ALPHAscreen SOP 20170721. To be noted: 10 µM. (Bead proximity is the source of the signal in Alpha formats.)
Assay [5] has as its system Trypanosoma cruzi. Put plainly: Trypanosoma cruzi phosphomannomutase and mannose-1-phosphate guanylyltransferase assay. In kind it is functional. To be noted: 10 µM.
The target in assay [6] is T2, Arginase-2, mitochondrial (Homo sapiens) (UniProt P78540).
T2 sequence (whole entry): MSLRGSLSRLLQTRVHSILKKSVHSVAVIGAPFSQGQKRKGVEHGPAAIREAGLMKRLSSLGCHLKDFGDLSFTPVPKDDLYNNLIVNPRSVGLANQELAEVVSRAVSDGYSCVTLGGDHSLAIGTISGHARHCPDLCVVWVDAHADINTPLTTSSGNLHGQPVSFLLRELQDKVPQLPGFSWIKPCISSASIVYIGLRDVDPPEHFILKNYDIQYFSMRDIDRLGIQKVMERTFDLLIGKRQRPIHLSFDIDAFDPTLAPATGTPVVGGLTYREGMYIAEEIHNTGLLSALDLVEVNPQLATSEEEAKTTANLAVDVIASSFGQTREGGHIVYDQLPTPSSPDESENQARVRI
Description: in vitro enzyme assay to detect the production of urea directly proportional to the activity of Arginase II. Note: in the data most compounds retested in dose-response had high values. To be noted: 33.3 µM. In kind it is functional.

For assay [7], the target named is T3, Proteasome subunit beta (Trypanosoma cruzi) (UniProt O96673).
T3 sequence (whole entry): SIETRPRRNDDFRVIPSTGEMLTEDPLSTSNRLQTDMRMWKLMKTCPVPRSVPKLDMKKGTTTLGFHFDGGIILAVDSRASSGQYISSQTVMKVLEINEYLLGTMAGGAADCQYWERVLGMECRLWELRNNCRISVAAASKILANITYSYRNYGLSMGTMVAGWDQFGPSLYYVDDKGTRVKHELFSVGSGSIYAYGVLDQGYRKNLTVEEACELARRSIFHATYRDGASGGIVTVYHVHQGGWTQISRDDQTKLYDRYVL
Put plainly: Trypanosoma cruzi proteasome chymotrypsin-like activity (TcProtChymo) assay. Note: in the data most compounds retested in dose-response had high values. The assay is classed as functional. Conditions: 9.37 µM.

For assay [8], the species on record is Homo sapiens. Description: To identify inhibition of the IFN signalling (Jak-Stat) pathway via expression of an eGFP reporter gene under the control of an IFN-stimulated response element (ISRE) containing MxA promoter. In kind it is functional. Conditions: 30 µM.
Assay [9] deals with T4, Tyrosyl-tRNA synthetase, putative (Trypanosoma cruzi (strain CL Brener)) (UniProt Q4DSP6).
T4 sequence (whole entry): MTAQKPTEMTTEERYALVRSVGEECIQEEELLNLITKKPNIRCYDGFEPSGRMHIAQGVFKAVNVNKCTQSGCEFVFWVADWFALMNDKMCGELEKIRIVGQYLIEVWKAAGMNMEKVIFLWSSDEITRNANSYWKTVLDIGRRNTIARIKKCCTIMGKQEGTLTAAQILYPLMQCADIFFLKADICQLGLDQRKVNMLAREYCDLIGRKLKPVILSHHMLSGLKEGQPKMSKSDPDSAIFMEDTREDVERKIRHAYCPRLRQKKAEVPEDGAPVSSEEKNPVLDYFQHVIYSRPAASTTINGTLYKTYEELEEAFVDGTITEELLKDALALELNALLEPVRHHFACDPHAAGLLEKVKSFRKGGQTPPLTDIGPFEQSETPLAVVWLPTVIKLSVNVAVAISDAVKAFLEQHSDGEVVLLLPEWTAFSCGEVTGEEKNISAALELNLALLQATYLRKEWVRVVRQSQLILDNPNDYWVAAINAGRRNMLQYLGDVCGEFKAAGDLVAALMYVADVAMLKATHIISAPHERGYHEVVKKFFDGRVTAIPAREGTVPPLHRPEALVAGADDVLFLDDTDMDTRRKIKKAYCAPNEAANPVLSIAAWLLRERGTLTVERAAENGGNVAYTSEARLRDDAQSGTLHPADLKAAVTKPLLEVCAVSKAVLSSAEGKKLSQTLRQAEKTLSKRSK
Description: Trypanosoma cruzi tyrosyl tRNA synthetase (TcYRS) _High Tyrosine SOP. Note: in the data most compounds retested in dose-response had high values. In kind it is functional. Conditions: 30 µM.

Assay [10] concerns the target T4, Tyrosyl-tRNA synthetase, putative (Trypanosoma cruzi (strain CL Brener)). Description: Trypanosoma cruzi tyrosyl tRNA synthetase (TcYRS) SOP. In kind it is functional. To be noted: 30 µM.
Assay [11] deals with Chromo domain-containing protein 1 (Saccharomyces cerevisiae (strain ATCC 204508 / S288c) (Baker's yeast)) (UniProt P32657). Put plainly: ScCHD-1 Enzyme Inhibition Assay. Note: in the data most compounds retested in dose-response had high values. In kind it is functional. Conditions: 30 µM.
Sequence of Chromo domain-containing protein 1 (Saccharomyces cerevisiae (strain ATCC 204508 / S288c) (Baker's yeast)) (P32657 whole entry, the tested form may be a part): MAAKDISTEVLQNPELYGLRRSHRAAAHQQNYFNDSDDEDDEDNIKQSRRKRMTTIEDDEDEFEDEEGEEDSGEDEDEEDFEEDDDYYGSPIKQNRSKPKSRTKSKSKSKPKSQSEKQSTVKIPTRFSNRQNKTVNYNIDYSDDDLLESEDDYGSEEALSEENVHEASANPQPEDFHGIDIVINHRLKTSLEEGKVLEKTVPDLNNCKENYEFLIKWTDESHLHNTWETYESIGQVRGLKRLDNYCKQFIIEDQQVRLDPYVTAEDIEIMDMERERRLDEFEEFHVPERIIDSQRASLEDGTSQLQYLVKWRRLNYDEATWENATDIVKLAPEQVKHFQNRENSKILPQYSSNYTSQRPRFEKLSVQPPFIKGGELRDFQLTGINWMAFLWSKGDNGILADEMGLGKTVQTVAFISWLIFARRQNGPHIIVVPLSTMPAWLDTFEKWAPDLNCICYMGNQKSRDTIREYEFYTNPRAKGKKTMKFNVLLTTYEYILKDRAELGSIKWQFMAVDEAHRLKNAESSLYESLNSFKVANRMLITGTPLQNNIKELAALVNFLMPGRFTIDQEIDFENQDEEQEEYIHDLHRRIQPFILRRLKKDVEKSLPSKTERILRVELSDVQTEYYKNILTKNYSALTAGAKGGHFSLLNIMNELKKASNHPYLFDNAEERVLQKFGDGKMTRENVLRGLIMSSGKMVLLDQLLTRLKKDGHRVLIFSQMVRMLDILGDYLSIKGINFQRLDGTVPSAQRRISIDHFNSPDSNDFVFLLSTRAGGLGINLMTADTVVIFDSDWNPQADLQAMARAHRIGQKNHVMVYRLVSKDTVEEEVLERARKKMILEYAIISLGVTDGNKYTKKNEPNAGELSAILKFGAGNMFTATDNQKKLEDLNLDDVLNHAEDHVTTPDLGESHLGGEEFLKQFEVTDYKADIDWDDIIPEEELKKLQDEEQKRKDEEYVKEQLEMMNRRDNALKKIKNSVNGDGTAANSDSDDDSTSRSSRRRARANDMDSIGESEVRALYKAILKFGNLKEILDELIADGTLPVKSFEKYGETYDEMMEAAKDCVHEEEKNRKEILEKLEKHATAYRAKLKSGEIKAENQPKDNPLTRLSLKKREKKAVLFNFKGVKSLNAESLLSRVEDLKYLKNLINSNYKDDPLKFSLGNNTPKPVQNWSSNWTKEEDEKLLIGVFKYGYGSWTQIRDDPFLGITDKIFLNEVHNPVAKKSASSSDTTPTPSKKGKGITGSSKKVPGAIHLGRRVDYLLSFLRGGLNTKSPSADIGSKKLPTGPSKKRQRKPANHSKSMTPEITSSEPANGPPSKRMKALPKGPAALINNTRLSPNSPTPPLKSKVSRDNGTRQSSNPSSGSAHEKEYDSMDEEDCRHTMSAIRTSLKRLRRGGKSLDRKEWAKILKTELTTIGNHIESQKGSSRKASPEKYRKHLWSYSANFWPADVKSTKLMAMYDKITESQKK

Sequence of Protein translocase subunit SecA (Escherichia coli (strain K12)) (P10408 whole entry): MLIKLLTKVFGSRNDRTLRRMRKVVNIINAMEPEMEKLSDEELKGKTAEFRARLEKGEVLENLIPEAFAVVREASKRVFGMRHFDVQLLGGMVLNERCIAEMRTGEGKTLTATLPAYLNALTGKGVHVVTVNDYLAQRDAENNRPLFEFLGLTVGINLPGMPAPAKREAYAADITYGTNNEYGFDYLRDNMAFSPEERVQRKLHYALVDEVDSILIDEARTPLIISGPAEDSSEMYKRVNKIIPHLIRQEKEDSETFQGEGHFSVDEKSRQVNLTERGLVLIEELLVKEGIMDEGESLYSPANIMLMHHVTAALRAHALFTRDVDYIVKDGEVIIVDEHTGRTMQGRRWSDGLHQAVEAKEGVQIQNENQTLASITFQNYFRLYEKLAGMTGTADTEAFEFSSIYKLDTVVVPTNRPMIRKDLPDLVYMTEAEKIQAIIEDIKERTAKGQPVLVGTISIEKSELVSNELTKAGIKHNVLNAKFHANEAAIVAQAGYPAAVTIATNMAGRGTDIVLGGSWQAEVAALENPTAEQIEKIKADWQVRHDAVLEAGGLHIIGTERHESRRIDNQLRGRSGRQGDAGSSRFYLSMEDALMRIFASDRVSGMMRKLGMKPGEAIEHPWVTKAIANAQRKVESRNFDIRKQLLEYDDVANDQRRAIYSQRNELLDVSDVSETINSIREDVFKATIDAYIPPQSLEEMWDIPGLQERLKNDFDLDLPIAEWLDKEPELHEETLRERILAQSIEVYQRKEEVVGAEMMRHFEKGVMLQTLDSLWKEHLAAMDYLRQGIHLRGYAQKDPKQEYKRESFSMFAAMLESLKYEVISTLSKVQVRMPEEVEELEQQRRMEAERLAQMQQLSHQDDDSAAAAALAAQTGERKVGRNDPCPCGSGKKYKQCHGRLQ
Sequence of Sialic acid-binding Ig-like lectin 9 (Homo sapiens) (Q9Y336 whole entry): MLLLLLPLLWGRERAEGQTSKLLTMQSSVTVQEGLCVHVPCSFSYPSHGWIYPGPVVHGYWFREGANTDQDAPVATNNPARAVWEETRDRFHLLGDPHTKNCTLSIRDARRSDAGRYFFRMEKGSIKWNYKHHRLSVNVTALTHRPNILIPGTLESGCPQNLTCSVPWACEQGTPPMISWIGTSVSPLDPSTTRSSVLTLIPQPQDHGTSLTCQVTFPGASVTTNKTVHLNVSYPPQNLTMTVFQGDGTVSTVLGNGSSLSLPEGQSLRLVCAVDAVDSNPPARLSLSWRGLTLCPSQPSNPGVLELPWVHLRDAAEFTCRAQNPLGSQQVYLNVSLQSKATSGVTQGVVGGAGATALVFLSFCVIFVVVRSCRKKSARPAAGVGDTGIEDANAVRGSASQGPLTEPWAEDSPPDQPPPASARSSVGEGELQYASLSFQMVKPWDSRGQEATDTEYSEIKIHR

With `CCc1csc(CCNC(=O)C2CC(=O)N(C(C)C)C2)n1` (stereo unspecified), the Percent Effect in [1] is -2.98%; in assay [2], 15.6%; in assay [3] it was -6.03%; in assay [4], 4.97%; in assay [5] it was 0.0983%; in assay [6] it was -11%. For the same molecule, the Percent Effect was 8.65% in assay [7]; 8.23% in assay [8]; 6.45% in assay [9]; 13.6% in assay [10]; -1.5% in assay [11].
For the molecule `CN(C)CC(=O)N1CCC2(CC1)CN(c1ccsc1)C(=O)CO2`, the Percent Effect is -9.33% in [1]; 2.67% in assay [2]; 3.11% in assay [3]; -6.49% in [4]; -4.33% in assay [5]; -0.233% in assay [6]. The Percent Effect was 3.96% in assay [7]; 15.6% in assay [8]; 0% in assay [9]; -3.85% in assay [10]; -3.46% in assay [11].
On to `CC(C)NC(=O)CS(=O)(=O)Cc1cc(Cl)c2c(c1)OCCO2`, for which the Percent Effect is -2.36% in [1]; 20.2% in [2]; -6.59% in assay [3]; -0.915% in assay [4]; -0.283% in assay [5]; -1.52% in assay [6]. Further, the Percent Effect in assay [7] was 0.737%; in assay [8], 13.3%; in assay [9] it was 7.39%; in [10], 24.1%; in assay [11], -5.39%.
`CS(=O)(=O)NCc1n[nH]c2c1CCN(C(=O)c1ccsc1)C2`: the Percent Effect in [1] is -4.91%; in [2], 0%; in assay [3] it was 2.22%; in assay [4], -3.92%; in [5] it was -3.48%; in assay [6] it was -59.7%. Moreover, the Percent Effect in [7] was 10.9%; in [8] it was 5.55%; in assay [9], -2.08%; in assay [10], 0%; in assay [11], -5%.
Regarding `CC(C)c1cc(C(=O)N2CCN(Cc3ccsc3)CC2)n[nH]1`, the Percent Effect was -2.94% in assay [1]; 13.5% in assay [2]; -2.35% in [3]; 15% in assay [4]; 5.57% in assay [5]; 18.1% in assay [6]. Besides, the Percent Effect in assay [7] was 12.1%; in [8], 28%; in assay [9] it was 4.3%; in assay [10], 18.5%; in [11] it was -3.72%.
With `COCC(O)CN(C)C(=O)NC1CCN(Cc2ccccn2)CC1` (stereo unspecified), the Percent Effect in assay [1] was -2.64%; in assay [2], 28.6%; in [3] it was -7.26%; in assay [4] it was 1.62%; in assay [5], 4.31%; in assay [6], -2.85%. Moreover, the Percent Effect in [7] is 15.4%; in assay [8], 7.67%; in assay [9], 5.83%; in assay [10] it was 24.4%; in assay [11], -8.51%.
`CC(C)c1csc(C2CCCN(C(=O)c3ccc(=O)n(C)n3)C2)n1` (stereo unspecified): the Percent Effect is -2.9% in assay [1]; 13.5% in assay [2]; -11.4% in assay [3]; -0.23% in [4]; -1.86% in [5]; 1.74% in assay [6]. The Percent Effect was 7.3% in assay [7]; 26% in assay [8]; 4.3% in [9]; 11.1% in assay [10]; -5.6% in assay [11].
Turning to `CC(C)c1nc2c(n1C)CCN(CC(=O)Nc1ccc(Cl)cn1)C2`, the Percent Effect in assay [1] is -1.64%; in assay [2], 15.6%; in assay [3] it was 1.07%; in [4] it was 6.83%; in assay [5], 0.686%; in assay [6], -2.32%. Besides, the Percent Effect in [7] was 19.8%; in assay [8], 6.83%; in assay [9], 4.76%; in [10], 21.2%; in assay [11] it was -21.7%.
`COCCCN1CCc2cncnc2C1`: the Percent Effect was -2.65% in [1]; 5.06% in assay [2]; -237% in assay [3]; 6.45% in assay [4]; 9.35% in assay [5]; 2.66% in assay [6]. Also, the Percent Effect in assay [7] was 8.27%; in assay [8], -13.7%; in [9], 5.42%; in [10], 8.86%; in [11] it was -6.93%.
As for `CCN1CCC(NC(=O)CN2CCCC2Cn2nc(C)cc2C)CC1` (stereo unspecified), the Percent Effect in assay [1] was -3.31%; in assay [2], 2.7%; in assay [3] it was -2.56%; in [4] it was 6.76%; in assay [5], -3.3%; in assay [6], -5.61%. Moreover, the Percent Effect was -0.54% in assay [7]; 3.04% in [8]; 4.43% in assay [9]; 1.24% in assay [10]; 0.399% in [11].
Turning to `Cc1c(C)n(Cc2ccccn2)c2nc3c(c(N)c12)CCCC3`, the Percent Effect is -3.58% in assay [1]; -1.33% in [2]; 15.5% in assay [3]; 6.91% in [4]; -3.73% in assay [5]; -8.98% in [6]. The Percent Effect in [7] is 12.8%; in [8] it was -6.48%; in assay [9] it was 2.12%; in assay [10], 5.13%; in [11] it was -5.09%.

Values taken from ChEMBL document CHEMBL3988442, “University of Dundee, Small-Polar-MMV Screening Library” (2021).
